Here are results for 5 compounds from PubChem BioAssay.

Values joined by “and” are separate entries in the source; they are usually repeats but may differ in a detail not shown here. Equal values may be shown once. More than one record can exist for a structure, and the calls need not agree. Active and inactive are the calls of the source.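 How the source made its calls: active means normalized viability below 100% at a tested concentration; inactive means the rest.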

The first assay is described as follows: ovarian cancer cell viability with rucaparib, profiling panel, oncology-focused library, rucaparib conditional (AID 1508598). The note with it: patient-derived ovarian cancer cells, CellTiter-Glo viability, 144 h; at 0.00488 µM; OCI-C5x cells; with rucaparib 10 µM; stronger effect = lower value; 100% = cells with rucaparib alone.
Broadly, the viability is a read-out of living cells in per cent, often relative to untreated cells. As for `S=c1nc[nH]c2nc[nH]c12`, the viability is 111% (inactive).
Same read-out and setting: then `CC1=C(/C=C/C(C)=C/C=C/C(C)=C/C(=O)O)C(C)(C)CCC1`, with 124% (inactive); and `O=c1[nH]cnc2[nH]ncc12`, with 118% (inactive).
Take `O=C1c2c(O)ccc(O)c2C(=O)c2c(NCCNCCO)ccc(NCCNCCO)c21`: the viability was 104% (inactive) and 93.6% (active).
The same measure, in the same setting: then `CC(C)C(=O)Nc1ccc([N+](=O)[O-])c(C(F)(F)F)c1`, with 111% (inactive).

Still in this assay, the particulars now being: patient-derived ovarian cancer cells, CellTiter-Glo viability, 144 h; at 0.00488 µM; OCI-C5x cells; without rucaparib; stronger effect = lower value.
For `S=c1nc[nH]c2nc[nH]c12`, the viability was 100% (inactive).
Still for that read-out and setting: then `CC1=C(/C=C/C(C)=C/C=C/C(C)=C/C(=O)O)C(C)(C)CCC1`, with 115% (inactive); and `O=c1[nH]cnc2[nH]ncc12`, with 125% (inactive).
As to `O=C1c2c(O)ccc(O)c2C(=O)c2c(NCCNCCO)ccc(NCCNCCO)c21`, the viability was 113% (inactive) and 104% (inactive).
On the same count and under the same terms, then `CC(C)C(=O)Nc1ccc([N+](=O)[O-])c(C(F)(F)F)c1`, with 113% (inactive).
